High-throughput results deposited in PubChem BioAssay by National Center for Advancing Translational Sciences (NCATS).
Only some compounds are listed: those with a hit (about 3.4% of all), similar ones and a draw of the others.
IMPase Li cell – IMPase inhibition in cells with lithium potentiation; Potency, µM (top dose mostly 59.4 µM), for the others: at the top dose activity, negative = IMPase inhibition, hits mostly inhibitors; CHO-M1 cells, IP1 TR-FRET (IP-One), carbachol + lithium; 210,000 compounds, 0.35% hits;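 further: IP1 builds up when IMPase is blocked and the TR-FRET signal falls; potency means the concentration at half of the fitted maximal effect; plate controls were basal vehicle for no effect and high inhibitor control for full effect; nearly all actives have a fitted effect of over 50% in size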
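CHO cells stably expressing M1 receptor (2000/well) were cultured 16–30 h, then exposed to compounds with a small lithium addition for 30 min at 37C. IP1 was measured by TR-FRET competition; AC50 from Hill fits.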
HTT aggregate – inhibitors of mutant huntingtin aggregate formation in PC12 cells | PC12 HttQ103-GFP aggregates, Acumen cytometry, 40 h | Potency, µM (titrated, usually from 46.1 µM), for inactives: at the highest dose activity change, negative = inhibition, usual class: inhibitors | 220,000 compounds, 1.1% hits | AID 1688; further: potency means the concentration at half of the fitted maximal effect; on the % scale 0 is the no-effect control and ±100 the full control effect; nearly all actives have a fitted effect of over 60% in size
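Aggregates are detected as GFP objects 1–25 µm with signal 6 STDEV over background in lysates of induced PC12 cells. These carry Huntingtin exon 1 with 103 glutamines fused to GFP under an ecdysone promoter; compounds titrated.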
PNC inhibitor – blocks assembly of the perinucleolar compartment. 140,000 compounds, 3.1% hits. AID 2417. activity change (PNC), negative = inhibition, % at 10 µM. PC3M PTB-GFP, PNC prevalence imaging, 16 h; stronger effect = lower value;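 active means readout at or below -70, meaning at least 70% loss of cells showing the perinucleolar compartment, a nuclear body marking cancer cells; inconclusive means readout between -30 and a set limit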;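 further: plate controls were DMSO wells for no effect and camptothecin positive control wells for full effect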
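Compounds are pinned in duplicate onto adhered PC3M cells stably expressing GFP-tagged PTB and incubated 16 h at 37 C. Cells are then fixed, nuclei stained with Hoechst, and PNC-positive cells counted.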
NPSR antag – neuropeptide S receptor (human) antagonism, cAMP. CHO-NPSR cells, cAMP TR-FRET, antagonist mode. Potency, µM (doses to about 38.3 µM), without a hit: top-dose activity change, negative = inhibition, actives largely listed as inhibitors. 220,000 compounds, 1% hits; further: potency means the concentration at half of the fitted maximal effect; on the % scale 0 is the no-effect control and ±100 the full control effect; nearly all actives have a fitted effect of over 50% in size
Target sequence (Q6W5P4 whole entry, looked up): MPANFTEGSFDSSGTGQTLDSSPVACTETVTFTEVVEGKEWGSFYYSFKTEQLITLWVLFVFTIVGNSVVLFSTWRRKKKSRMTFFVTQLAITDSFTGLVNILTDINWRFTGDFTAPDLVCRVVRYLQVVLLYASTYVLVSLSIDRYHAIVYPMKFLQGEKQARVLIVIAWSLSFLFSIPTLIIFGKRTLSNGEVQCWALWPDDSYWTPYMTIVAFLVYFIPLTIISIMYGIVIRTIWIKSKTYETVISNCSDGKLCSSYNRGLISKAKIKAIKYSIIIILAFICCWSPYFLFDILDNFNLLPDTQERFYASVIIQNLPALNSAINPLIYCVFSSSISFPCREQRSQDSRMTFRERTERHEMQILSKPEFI
IMPase inh – membrane-permeable compound that blocks inositol monophosphatase; inhibition (IP1 accumulation), % at 46.1 µM; AID 901; P97697; 120,000 tested, under 10 active; CHO-M1 cells, IP1 accumulation, HTRF TR-FRET ratio; active means well fitted curve in the direction sought with a large enough effect in the signal ratio, not every such curve was filed as active; inconclusive means small, poorly fitted or top-dose-only effect, or a change in a side signal; inactive means no such curve, though single readings can be large or run the other way; the % refers to the signal ratio;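 further: cells stimulated with carbachol in lithium chloride buffer; plate controls were DMSO basal wells for no effect and reference inhibitor wells for full effect; higher means more IMPase inhibition seen as more IP1 and lower FRET ratio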
Target sequence (P97697 whole entry, looked up): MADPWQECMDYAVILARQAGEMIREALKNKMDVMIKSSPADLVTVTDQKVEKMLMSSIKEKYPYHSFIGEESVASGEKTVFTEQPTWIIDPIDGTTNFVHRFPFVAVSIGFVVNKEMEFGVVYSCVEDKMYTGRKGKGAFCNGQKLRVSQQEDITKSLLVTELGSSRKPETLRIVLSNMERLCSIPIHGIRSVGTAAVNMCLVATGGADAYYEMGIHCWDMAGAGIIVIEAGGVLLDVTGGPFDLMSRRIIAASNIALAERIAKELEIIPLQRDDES
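Carbachol-driven Gq signalling in CHO-M1 cells (2000/well) generates IP1. Compounds that block IMPase raise IP1 and so reduce the FRET signal from Eu-anti-IP1 and d2-IP1 after a 10 min room-temperature lysis.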
HTT cytoprotect – Huntington cell model cytoprotection by ATP luminescence. PC12 HTT-Q103 induced, cytoprotection, ATP luminescence, 40 h. Potency, µM (top dose mostly 56.4 µM), for the others: cytoprotection (ATP increase), most hits filed as activators. 230,000 compounds, 0.14% hits. AID 1471; further: potency means the concentration at half of the fitted maximal effect; % of control where 0% means no effect; nearly all actives have a fitted effect of over 45% in size
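PC12 cells with ecdysone-inducible HTT exon 1 Q103-GFP, induced with 100 nM tebufenozide and co-treated with library compounds in a dose series (1536-well, 1500 cells/well). Cytoprotection read as ATP content by ATPlite luminescence.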
An asterisk follows results filed as active; ? = inconclusive; nt = no result given; ! = not confirmed by another sample; [ ] = remark or other dose. Unless noted, the call rests on the fitted dose curve; in most records, active means well fitted curve in the direction sought with a large enough effect; inconclusive means small, poorly fitted or top-dose-only effect, or another doubt; inactive means no such curve, though single readings can be large; an effect the other way counts as inactive or inconclusive.

SMILES	IMPase Li cell	HTT aggregate	PNC inhibitor	NPSR antag	IMPase inh	HTT cytoprotect
CC1=CC(C)=Nc2ccc(C)cc2N1	2%[38.3 µM]	0.89µM*!	?	-7%[46.1 µM]	-6	?
O=C(c1ccc(COc2ccccc2Br)o1)N1N=C(C(F)F)CC1(O)C(F)F (stereo not drawn)	8%	27%	?	-13%	nt	nt
O=C(O)CCCC[C@@H]1SC[C@H]2NC(=O)N[C@H]12	nt	nt	nt	nt	nt	-27%
Cc1cc(C)cc(NC(=O)C(=O)NCc2ccccn2)c1	-4%	8%	-84*	2%	nt	-2%[10 µM]
CNC(=S)N1CCN(c2cccc(OC)c2)CC1	-6%[38.3 µM]	4%	49	-12%[46.1 µM]	1	5%
CC[C@H]1C2=C3C(CC[C@H]4C(OCc5ccc(F)cc5C(F)(F)F)OC[C@](C)([C@@H]34)N(C(=O)OC(C)(C)C)C2)C(COC)C1COC (stereo partly drawn)	-6%	nt	nt	nt	nt	-4%
COCCn1c(=O)c(-c2cccs2)nc2cnc(Oc3ccccc3)nc21	3%	nt	nt	nt	nt	-63%
COc1ccc(/C=C/C(=O)c2cc(F)ccc2OC(=O)c2ccccc2C)cc1OC	8%	?	-88*	19%	nt	-85%[10 µM]
CCCn1c(N2CCN(CC(=O)NCc3cccs3)CC2)nc2ccccc21	3%	-30%	-87*	-6%[46.1 µM]	9	0%[10 µM]
CCOC(=O)CNc1oc(-c2ccccc2)nc1-c1ccccc1	16%	nt	nt	nt	nt	?
CC1=C(C(=O)O)N2C(=O)[C@@H](NC(=O)C(N)C3=CCC=CC3)[C@H]2SC1 (stereo partly drawn)	6%	nt	nt	-6%[46.1 µM]	nt	nt
CCCN(c1ccc(OCC)cc1)c1ncnc2nc[nH]c12	28%[38.3 µM]	11µM*	28	-19%[46.1 µM]	9	6%[10 µM]
Cc1cc(-c2c(C)[nH]n(-c3ccc(Cl)cc3)c2=O)n[nH]1	15%[38.3 µM]	11µM*	79	?	11	-82%
CCCCC1C2C(=O)N(c3ccc(C)cc3)C(=O)C2ON1c1ccccc1 (stereo not drawn)	nt	8%[9.22 µM]	nt	-7%	nt	0%[10 µM]
Cc1ccc(S(=O)(=O)C2C(=O)N(C)C3(C)CC2c2ccccc2O3)cc1C (stereo not drawn)	nt	?	?	-15%[46.1 µM]	-8	4µM*
CC(=O)Nc1ccc(-c2cc(-c3ccccc3)nc(-c3ccccc3)n2)cc1	8.9µM*	-22%	-5	?	nt	22%[10 µM]
COc1ccc(-n2c(=O)cnc3cnc(Oc4ccccc4)nc32)cc1	1%	nt	nt	nt	nt	-21%
CS(=O)(=O)N(CC(=O)N1CCCCC1)c1cccc(F)c1	-6%	7%[9.22 µM]	nt	-2%	nt	34%[10 µM]
CCOC(=O)C(C(=O)OCC)C1N=C(N)N=C2Oc3ccccc3N21 (stereo not drawn)	21%[38.3 µM]	3.2µM*	?	-13%[46.1 µM]	-6	9%[10 µM]
COc1ccc(C(=O)c2c(C(F)(F)F)oc3c2C(=O)c2ccccc2C3=O)cc1	51%[38.3 µM]	3.2µM*	?	18%[46.1 µM]	10	-85%
COc1ccc(-c2nnc(OCc3ccccc3)c3ccccc23)cc1	40%	?	-88*	?	3	21%[10 µM]
CN(C1CCCCC1)S(=O)(=O)c1ccc(NC(=O)C2CCCCC2)cc1	33%[38.3 µM]	1.8µM*	-10	?	-8	-33%[10 µM]
COc1ccccc1/C=C1\SC(=O)N(CCC(=O)NNC(=O)c2ccccc2Cl)C1=O	7%	11%	-93*	-18%[46.1 µM]	-5	-24%[10 µM]
Cc1nnc(NC(=O)CSCc2ccccc2)s1	26%[38.3 µM]	1%	-106*	-12%[46.1 µM]	4	-7%[10 µM]
O=C1CCCC2=C1C(c1ccc(O)cc1)c1c(ccc3ccccc13)N2 (stereo not drawn)	9%	21%	nt	-6%	nt	17%
SMILES	IMPase Li cell	HTT aggregate	PNC inhibitor	NPSR antag	IMPase inh	HTT cytoprotect
CCCC(c1nnnn1C1CCCC1)N1CCN(C(=O)c2ccco2)CC1 (stereo not drawn)	12%[38.3 µM]	-7%	-21	13µM*	8	-26%[10 µM]
Cc1cc(C)c(S(=O)(=O)Nc2ccc3c(c2)CCC3)c(C)c1	-9%	-19%	-89*	?	nt	8%[10 µM]
O=[N+]([O-])c1cc(CN2CCN(c3cccc(C(F)(F)F)c3)CC2)c2cccnc2c1O	-3%	8.9µM*	nt	4%	nt	-138%
CC1=C(CC(=O)c2ccc(Cl)cc2)C(=O)c2ccccc2C1=O	11%[38.3 µM]	3.5µM*	-19	-7%[46.1 µM]	-6	-152%
CCOC(=O)c1sc(NC(=O)OC)c(C(=O)OC)c1C	8%	-14%	nt	-45%	nt	nt
CCOC(=O)N1CCN(C(=O)c2ccc(SC)cc2OC)CC1	-2%	-6%[9.22 µM]	nt	2%	nt	4%[10 µM]
COC(=O)[C@H](COC(C)(C)C)NC(=O)O[C@@H]1C(=O)c2ccc(OC)cc2O[C@H]1c1ccc2c(c1)OCO2	1%	nt	nt	nt	nt	nt
CCN(CC)C(=O)c1ccc(S(=O)(=O)N2CCC(c3nc4ccccc4s3)CC2)cc1	13%	?	-100*	-7%[46.1 µM]	-11	7%[10 µM]
C[C@H]1CC2[C@@H]3CCC4=CC(=O)C=C[C@]4(C)[C@@]3(Cl)[C@@H](O)C[C@]2(C)[C@@]1(O)C(=O)CO (stereo partly drawn)	-7%	nt	nt	-11%[46.1 µM]	nt	nt
CC(CN(C)C)CN1c2ccccc2CCc2ccccc21 (stereo not drawn)	27%	0%[9.22 µM]	nt	1%[46.1 µM]	nt	1µM*!
CCCCCCn1c(NCC)nc2c1c(=O)n(C)c(=O)n2C	11%[38.3 µM]	4µM*	-28	-5%[46.1 µM]	3	-42%[0.074 µM]
Cc1ccc(C2C(C(=O)c3sc(C)nc3C)=C(O)C(=O)N2CCN(C)C)o1 (stereo not drawn)	6%	?	44	7%[46.1 µM]	3	4%[10 µM]
Cc1cc(C)c(NC(=S)NCCCSC2CCCCC2)c(C)c1	17%	11µM*	nt	-39%	nt	-43%
CCCCCCCCCCCCCCCCCC(=O)NCCc1ccc(O)c(O)c1	2%	nt	nt	nt	nt	-11%
Cn1cnnc1SCCC(=O)Nc1ccc(Cl)cc1	2%	-2%	-113*	12%[46.1 µM]	0	-4%[10 µM]
Oc1ccc(/C=N/N2CCN(C3c4ccccc4-c4ccccc43)CC2)cc1	nt	1%[9.22 µM]	nt	-7%	nt	-2%[10 µM]
COc1cc2nc(N3CCN(C(=O)[C@@H]4COc5ccccc5O4)CC3)nc(N)c2cc1OC	7%	0%	nt	nt	1[20.6 µM]	14%[40.3 µM]
CCOc1ccccc1N(CC(=O)OC)S(C)(=O)=O	-3%[38.3 µM]	-1%	-106*	6%[46.1 µM]	-1	7%[10 µM]
